# Reference: PubChem BioAssay (NCI)
# Compounds without any hit were thinned out: in the full panel of roughly 79,000, 15% have a hit. A number with no mark means an inactive call. The source made the active and inactive calls. Rule as the data show it: active = growth inhibition above about 70%; inactive = the rest.
# Assays:
# [1] = NCI Yeast Anticancer Drug Screen. Data for the rad50 strain (AID 155);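 also: 0% = growth of vehicle-only cultures of the same strain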; conditions: S. cerevisiae rad50 strain growth inhibition, stronger effect = higher value
# Summary of the method: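 A DNA repair-deficient yeast mutant serves as the test organism; compound-induced growth inhibition is calculated against vehicle-treated cells.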
# [2] = NCI Yeast Anticancer Drug Screen. Data for the mec2-1 strain (AID 157); conditions: S. cerevisiae mec2-1 strain, stronger effect = higher value
# Summary of the method: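 Using mec2-1 yeast: add compound, measure growth, express inhibition versus vehicle-treated cultures.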
# [3] = NCI Yeast Anticancer Drug Screen. Data for the sgs1 mgt1 strain (AID 161);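 also: 0% = growth of cultures given vehicle only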; conditions: S. cerevisiae sgs1 mgt1 strain, stronger effect = higher value
# Summary of the method: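 Percent growth inhibition was derived by comparing compound-exposed mutant yeast with vehicle-exposed cultures. The strain carries alterations in DNA damage repair.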
# [4] = NCI Yeast Anticancer Drug Screen. Data for the cln2 rad14 strain (AID 165);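 also: 0% = growth equal to vehicle treated cultures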; conditions: S. cerevisiae cln2 rad14 strain, stronger effect = higher value
# Summary of the method: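 Yeast strain cln2 rad14, bearing defects in cell cycle control and DNA repair, serves as the test system; values reflect growth inhibition compared with vehicle.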
# [5] = NCI Yeast Anticancer Drug Screen. Data for the bub3 strain (AID 167); conditions: S. cerevisiae bub3 mutant strain, stronger effect = higher value
# Summary of the method: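 Inhibition values come from growth of compound-treated mutant yeast normalised to vehicle-treated controls.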
# [6] = NCI Yeast Anticancer Drug Screen. Data for the mlh1 rad18 strain (AID 175); conditions: S. cerevisiae mlh1 rad18 strain growth inhibition, stronger effect = higher value
# Summary of the method: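 Steps: expose repair-defective yeast to compound; measure growth; express inhibition against vehicle-treated controls.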
# [7] = at 5.0 µM (retest, dose inferred, filed as 0.5)
# [8] = at 50.0 µM (retest, dose inferred, filed as 5.0)
Compound,"growth inhibition [1, 7]","growth inhibition [1, 8]",growth inhibition ([1]; at 50.0 µM),"growth inhibition [2, 7]","growth inhibition [2, 8]",growth inhibition ([2]; at 50.0 µM),"growth inhibition [3, 7]","growth inhibition [3, 8]",growth inhibition ([3]; at 50.0 µM),"growth inhibition [4, 7]","growth inhibition [4, 8]",growth inhibition ([4]; at 50.0 µM),"growth inhibition [5, 7]","growth inhibition [5, 8]",growth inhibition ([5]; at 50.0 µM),"growth inhibition [6, 7]","growth inhibition [6, 8]",growth inhibition ([6]; at 50.0 µM)
CC(C)SC(=S)Nc1cc(C(F)(F)F)ccc1Cl,-2%,99% (active),99.5% (active),2%,98% (active),99.7% (active),0%,100% (active),99.6% (active),-15%,98% (active),99.4% (active),2%,91% (active),99.5% (active),0%,97% (active),99.5% (active)
CC[C@@H]1O[C@@H]([C@@H]2CC[C@](O)([C@]3(C)CC[C@@H]([C@@H](C)[C@@]4(O)CC[C@H](C)[C@@H](C[C@@]5(O)O[C@@H]([C@@H](C)[C@H](O)C[C@H]6CC[C@H](C)[C@@H]([C@@H](C)C(=O)O)O6)CC[C@@H]5C)O4)O3)O2)CC[C@@]1(C)O,10%,90% (active),88.4% (active),34%,94% (active),90.2% (active),-9%,92% (active),89.2% (active),58%,92% (active),88.2% (active),-14%,93% (active),87.2% (active),-18%,93% (active),87.7% (active)
COc1ccc(Oc2ccc(C(=O)C(CN(C)C)CN(C)C)cc2)cc1,-4%,96% (active),84% (active),-13%,97% (active),87.8% (active),11%,98% (active),85.8% (active),-2%,95% (active),87.8% (active),-3%,96% (active),85.6% (active),0%,96% (active),86.5% (active)
Cc1ccc(C(OS(=O)(=O)c2ccc(C)cc2)C(F)(F)F)cc1 (stereo not given),-1%,-2%,62.6%,-11%,-1%,52.5%,-4%,-13%,72.9% (active),3%,-2%,15.1%,0%,37%,1.7%,19%,2%,66.2%
CN1c2ccccc2C(c2ccccc2)c2ccc(Nc3ccccc3)cc21 (stereo not given),94% (active),99% (active),97.7% (active),100% (active),100% (active),99.6% (active),98% (active),100% (active),99.5% (active),95% (active),99% (active),99.2% (active),96% (active),99% (active),99.3% (active),98% (active),99% (active),99.4% (active)
Cc1c2cc[n+]([O-])cc2c(C)c2c1oc1ccccc12,65%,99% (active),50.5%,34%,98% (active),46.6%,13%,98% (active),42.4%,23%,99% (active),50.8%,32%,99% (active),95.2% (active),22%,98% (active),55.1%
CCOC(=O)CSC(=S)N1CCOCC1,-3%,-2%,37%,-2%,-10%,-9.1%,-4%,-6%,-10.6%,-5%,-9%,-32.2%,-1%,-6%,-3.9%,-2%,0%,-29.2%
O=C(CSCc1c(F)cccc1Cl)Nc1ccc(F)c(Cl)c1,51%,39%,88.3% (active),34%,38%,91.3% (active),36%,50%,91.7% (active),33%,44%,90.1% (active),45%,76% (active),91.5% (active),49%,53%,63.2%
CCCCCCCC/C=C\CCCCCCCC(=O)NCC[N+](C)(C)C,48%,99% (active),99.2% (active),17%,100% (active),99.7% (active),53%,99% (active),99.7% (active),10%,99% (active),97.4% (active),83% (active),100% (active),99.3% (active),10%,99% (active),99.5% (active)
Cc1c2ccccc2c(C)c2c1cc(F)c1ccccc12,32%,88% (active),96.1% (active),43%,92% (active),97.3% (active),46%,94% (active),96.4% (active),34%,91% (active),94.5% (active),21%,90% (active),94.8% (active),55%,89% (active),93.8% (active)
